For 38 compounds, growth results are on record in PubChem BioAssay (NCI).

Several values for one entry are separate records, joined by “and”; a condition that tells them apart may be missing. Identical values can stand only once. This is part of a sample that, as a whole, favours compounds with a hit. Of some 83,000 tested, about 20% had one in any assay.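 48-hour exposure, single concentration, 96-well plates; percent growth endpoint where 0 means no net growth. Active: below 10.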 Activity calls are given as the source filed them.

This assay deals with TK-10 renal. Kind of assay: NCI-60 one-dose screen, 48 h (100 = growth as untreated, 0 = no growth, -100 = all killed). To be noted: 10 µM unless noted.
For the compound `CC1=CC[C@@H]2[C@@H](CC[C@@]2(C)O)C(C)(C)[C@H]1CC[C@@H]1[C@@]2(C)CC[C@@H](O)C(C)(C)O[C@@H]2CC[C@]1(C)O`, the growth was 12.5% [100 µM] (inactive) and -92.2% [100 µM] (active). The value for `C[C@@H]1CCC([C@@H](C)[C@H]2CC[C@H]3[C@@H]4CC[C@H]5C[C@@H](O)CC[C@]5(C)[C@H]4CC[C@]23C)=NC1` was 27.5% [100 µM] (inactive) and -69% [100 µM] (active). Next, `Cc1c2c(c(C)c3c[n+](C)ccc13)Oc1ccccc1O2`: -2.16% [100 µM] (active) and -100% [100 µM] (active); `C=C1C(=O)OC2CC3(C)CCCC(C)C3=CC12` (stereo not drawn): -100% [100 µM] (active) and -97% [100 µM] (active). Next, `C=c1c2ccccc2oc2nc3[nH]c(N)c(C#N)c(N)c3c(=N)c12`: 43.9% [100 µM] (inactive) and -12.1% [100 µM] (active); `Cc1ccc(NC(=S)C#N)cc1Cl`: 7.58% [100 µM] (active) and -53.9% [100 µM] (active); `COc1c(/C=C/C=O)cc2c(c1OC)OCO2`: -2.29% [100 µM] (active) and -52.3% [100 µM] (active). Regarding `COc1ccc2nc3c4c(nccc4c2c1)-c1ncccc1C3=O`, the growth is -90.7% [50 µM] (active) and -100% [50 µM] (active).

For `Cc1ccc(/C=N/Nc2cc(C)c3cccc(C)c3n2)s1`, the growth was -67.1% [100 µM] (active) and -100% [100 µM] (active).

Regarding `C=C1C(=O)OC2CC1C(OC(=O)/C=C/c1ccccc1)C/C(C)=C/CC/C(C)=C/CCC2(C)O` (stereo not drawn), the growth is -99.2% [100 µM] (active) and -83.5% [100 µM] (active). Take `CC(C)(C)N/N=C(/Cc1nc2c3c(ccc2[nH]c1=O)C(=O)c1ccccc1C3=O)C(=O)NC1=C(Cl)C(=O)c2ccccc2C1=O`: the growth was 59.3% [100 µM] (inactive) and -41.1% [100 µM] (active). The value for `CCOc1ccc(NC(=O)/C(=N\N)C(C(=O)OC)c2nc3ccc(Cl)cc3[nH]c2=O)cc1` (stereo not drawn) was 128% [100 µM] (inactive) and 85.6% [100 µM] (inactive). The value for `COc1ccc(OC)c(Cc2cnc3nc(N)nc(N)c3c2C)c1` was 27.5% [100 µM] (inactive) and -100% [100 µM] (active); that for `C=CCO/N=C/c1cc(NC(=S)c2ccoc2C)ccc1Cl` was -93.7% [100 µM] (active) and -93.1% [100 µM] (active); that for `CC1=C(Cl)C[C@@H](/C(C)=C\Cl)O[C@@]1(O)C(Br)Br` was 101% [100 µM] (inactive) and -87.5% [100 µM] (active). The value for `COc1ccc2c(c1)C(OC)C1c3c(cc4c(c3-2)OCO4)CCN1C` (stereo not drawn) was -18.2% [100 µM] (active) and -91.5% [100 µM] (active); that for `CC1OC(OC2C(OC3CCC4(C)C(CCC5(C)C4CC=C4C6CC(C)(C)CCC6(C(=O)O)CCC45C)C3(C)CO)OCC(O)C2O)C(O)C(O)C1O` (stereo not drawn) was -92.1% [100 µM] (active) and -100% [100 µM] (active); that for `Cc1cc(O)c2c(c1)C(=O)C(c1c(C)cc3c(c1O)C(=O)C1OC1C3=O)=CC2=O` (stereo not drawn) was -99.7% [100 µM] (active) and -86.5% [100 µM] (active). For the compound `On1c(-c2ccccc2)nc2ccccc2c1=S`, the growth is 1.71% [100 µM] (active) and -38.8% [100 µM] (active). Next, `C=C(CO)C(=O)OC1CC(=C)C2CC(O)C(C)C2C2OC(=O)C(=C)C12` (stereo not drawn): 103% [100 µM] (inactive) and -92% [100 µM] (active); `Fc1cccc(F)c1C1SCc2nc3cc4ccccc4cc3n21` (stereo not drawn): 27% [100 µM] (inactive) and 34.3% [100 µM] (inactive); `O=C(/C=C/c1ccccc1)CCC1C(=O)c2ccccc2C1=O`: 105% [100 µM] (inactive) and 77.6% [100 µM] (inactive).

In the case of `CN1CCc2cc3c(c4c2C1C(O)c1ccccc1-4)OCO3` (stereo not drawn), the growth was 9.4% [100 µM] (active) and -86.5% [100 µM] (active). `Cn1c(COC(=O)NC2CCCCC2)c(COC(=O)NC2CCCCC2)c2ccc3cc(Cl)c(Cl)cc3c21`: the growth was -93.7% [100 µM] (active).

Consider `CC1(C)CCC2(C(=O)O)C(O)CC3(C)C(=CCC4C5(C)CCC(OC6OCC(O)C(O)C6OC6OCC(O)C(O)C6OC6OCC(O)C(OC7OC(CO)C(O)C(O)C7O)C6O)C(C)(C)C5CCC43C)C2C1` (stereo not drawn), for which the growth was 116% [100 µM] (inactive) and 15.1% [100 µM] (inactive). For `S=C1NC2=C(COc3ccccc32)C(c2ccc(Cl)cc2)N1` (stereo not drawn), the growth was -3.55% [100 µM] (active) and -100% [100 µM] (active). Next, `COC(=O)[C@]1(C)CCC[C@@]2(C)[C@@H]3C[C@@H]4[C@H]5C[C@@]3(CC[C@@H]21)C[C@@]45C`: -88.2% [100 µM] (active) and -65.7% [100 µM] (active); `O=C(O)CCCOc1cc(-c2ccccc2F)nc2cc3c(cc12)OCO3`: 53.8% [100 µM] (inactive) and 2.37% [100 µM] (active); `CC1=C(C2=C(C)C(=O)C(=O)c3cc(C)ccc32)c2ccc(C)cc2C(=O)C1=O`: -100% [100 µM] (active). The value for `O=Cc1ccc(-c2ccc(-c3ccc(CO)s3)o2)s1` was -35% [100 µM] (active) and -93.3% [100 µM] (active). Next, `CC1(C=O)CCC23COC4(CCC5C6(C)CCC(OC7OCC(OC8OC(CO)C(O)C(OC9OC(CO)C(O)C(O)C9O)C8OC8OCC(O)C(O)C8O)C(O)C7OC7OC(CO)C(O)C(O)C7O)C(C)(C)C6CCC5(C)C4(C)CC2O)C3C1` (stereo not drawn): -87.3% [100 µM] (active) and -69.8% [100 µM] (active); `C=C1C(=O)C2=CC1CCC(=O)C1(C)CCC(OC(C)=O)C(C)(C)C1CC2O` (stereo not drawn): -96% [100 µM] (active) and -89.5% [100 µM] (active); `C=C(C)C1CC2(C)C(C)CC(O)CC2C(OC(=O)C=C(C)C)C1O` (stereo not drawn): 17.2% [100 µM] (inactive) and 48.8% [100 µM] (inactive). In the case of `CC1(C)CCC[C@]2(C)[C@@H](C=O)C(C=O)=CC[C@@H]12`, the growth was -6.19% [100 µM] (active) and -33.3% [100 µM] (active). Take `CCOC(=O)COc1cc(-c2ccccc2F)nc2cc3c(cc12)OCO3`: the growth is 126% [100 µM] (inactive) and 78.4% [100 µM] (inactive). Next, `N=C1C(=N)c2ccccc2-c2ccccc21`: 51.2% [100 µM] (inactive) and 3.24% [100 µM] (active); `COc1ccc2c(c1)C(N)=C(c1ccccc1)C2=O`: 99.7% [100 µM] (inactive) and 3.68% [100 µM] (active); `CCOC(=O)C1C(C(C)C)C2(C#N)C(=N)OC1(C)C2(C#N)C#N` (stereo not drawn): 5.66% [100 µM] (active) and -73.8% [100 µM] (active).
